# Source: PubChem BioAssay (NCATS)
# Results filed as inconclusive are left out. Calls of active or inactive are those of the source. The call rests on the fitted dose curve; in most records, active means well fitted curve in the direction sought with a large enough effect; inconclusive means small, poorly fitted or top-dose-only effect, or another doubt; inactive means no such curve, though single readings can be large; an effect the other way counts as inactive or inconclusive.
# Legend:
# [1] = qHTS of pediatric cancer cell lines to identify multiple opportunities for drug repurposing: Primary screen for A673 cells (AID 1347092); further: nearly all actives have a fitted effect of over 45% in size
# Procedure, shortened: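 A673 cells (500-1,000 cells/well) were treated 48 hours at 37 degrees C with compounds at 11-point (0.78 nM to 46 µM) or 8-point (0.59 nM to 46 µM) dilutions. Viability read by CellTiter-Glo luminescence; concentration-response curves fitted.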
# [2] = qHTS of pediatric cancer cell lines to identify multiple opportunities for drug repurposing: Primary screen for SK-N-MC cells (AID 1347093)
# Procedure, shortened: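 Metabolically active cells were quantified by ATP-dependent luminescence (CellTiter-Glo, 15 min at room temperature) following 48 h treatment. Cells had been plated at 500-1,000 per well and settled for 5 h beforehand.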
# [3] = qHTS of pediatric cancer cell lines to identify multiple opportunities for drug repurposing: Primary screen for BT-37 cells (AID 1347094)
# Procedure, shortened: (§1)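 Cells plated at 500-1,000/well in growth medium, compounds added after 5 h. MIPE tested at 11 points (from 0.78 nM), NPC at 8 points (from 0.59 nM). CellTiter-Glo luminescence after 48 h; concentration-response curves from primary screen.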
# [4] = qHTS of pediatric cancer cell lines to identify multiple opportunities for drug repurposing: Primary screen for U-2 OS cells (AID 1347096); further: nearly all actives have a fitted effect of over 50% in size
# Procedure, shortened: (§2)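 Viability after 48 h compound treatment at 37C, 500-1,000 cells/well, read as ATP luminescence with CellTiter-Glo. Primary screens used 11-point (MIPE, 0.78 nM-46 µM) or 8-point (NPC, 0.59 nM-46 µM) final concentrations; follow-up screens used 11-point dilutions.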
# [5] = qHTS of pediatric cancer cell lines to identify multiple opportunities for drug repurposing: Primary screen for Saos-2 cells (AID 1347097); further: nearly all actives have a fitted effect of over 40% in size
# Procedure, shortened: as §1
# [6] = qHTS of pediatric cancer cell lines to identify multiple opportunities for drug repurposing: Primary screen for SK-N-SH cells (AID 1347098); further: nearly all actives have a fitted effect of over 65% in size
# Procedure, shortened: (§3)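 Cells (500-1,000/well) rested 5 h, then received compounds for 48 h; metabolically active cells were measured by CellTiter-Glo luminescence. Final concentrations spanned up to 46 µM (MIPE, 11-point) or 0.59 nM-46 µM (NPC, 8-point) in primary screens, 11-point in follow-ups.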
# [7] = qHTS of pediatric cancer cell lines to identify multiple opportunities for drug repurposing: Primary screen for NB1643 cells (AID 1347099); further: nearly all actives have a fitted effect of over 50% in size
# Procedure, shortened: as §1
# [8] = qHTS of pediatric cancer cell lines to identify multiple opportunities for drug repurposing: Primary screen for BT-12 cells (AID 1347101); further: nearly all actives have a fitted effect of over 25% in size
# Procedure, shortened: as §3
# [9] = qHTS of pediatric cancer cell lines to identify multiple opportunities for drug repurposing: Primary screen for NB-EBc1 cells (AID 1347095)
# Procedure, shortened: as §1
# [10] = qHTS of pediatric cancer cell lines to identify multiple opportunities for drug repurposing: Primary screen for LAN-5 cells (AID 1347100)
# Procedure, shortened: as §2
# Potency means the concentration at half of the fitted maximal effect.
SMILES,Potency [1],Potency [2],Potency [3],Potency [4],Potency [5],Potency [6],Potency [7],Potency [8],Potency [9],Potency [10]
CS[C@H]1SC[C@@H]2C(=O)N(C)[C@H](C(C)C)C(=O)OC[C@H](NC(=O)c3cnc4ccccc4n3)C(=O)N[C@H](C)C(=O)N(C)[C@@H]1C(=O)N(C)[C@H](C(C)C)C(=O)OC[C@H](NC(=O)c1cnc3ccccc3n1)C(=O)N[C@H](C)C(=O)N2C,0.0023 µM (active),0.0013 µM (active),0.0017 µM (active),0.0093 µM (active),0.0418 µM (active),0.0048 µM (active),inactive,0.0054 µM (active),–,–
CC(C=CC=C(C)C=CC1=C(C)CCCC1(C)C)=CC=CC=C(C)C=CC=C(C)C=CC1=C(C)CCCC1(C)C,5.9 µM (active),7.43 µM (active),inactive,inactive,–,–,–,inactive,–,–
CC(O)(C#Cc1ccc2c(c1)N(c1nc(N)ncc1Cl)CC2)c1nccs1 (stereo not given),5.9 µM (active),2.35 µM (active),–,inactive,–,21.5 µM (active),16.6 µM (active),–,inactive,–
CN1[C@H]2CC(OC(=O)[C@@H](CO)c3ccccc3)C[C@H]1[C@H]1O[C@H]12 (stereo not given in full),inactive,inactive,inactive,inactive,inactive,inactive,–,inactive,–,inactive
CN1CCCN(C(=O)c2cccc(-c3ccc(C=C4C(=O)Nc5ccc(Cl)cc54)o3)c2)CC1,18.7 µM (active),14.8 µM (active),6.85 µM (active),–,23.5 µM (active),–,5.9 µM (active),24.3 µM (active),–,2.09 µM (active)
COc1cccc2c1C(=O)c1c(O)c3c(c(O)c1C2=O)C[C@@](O)(C(=O)CO)C[C@@H]3O[C@H]1C[C@H](N)[C@H](OC2CCCCO2)[C@H](C)O1 (stereo not given in full),2.35 µM (active),0.833 µM (active),1.93 µM (active),inactive,inactive,inactive,–,2.43 µM (active),–,0.469 µM (active)
COc1cc2c(cc1OC)[C@@H]1C(=O)c3ccc4c(c3O[C@@H]1CO2)C=CC(C)(C)O4,0.0743 µM (active),0.148 µM (active),–,inactive,13.2 µM (active),–,3.32 µM (active),0.0273 µM (active),10.5 µM (active),18.7 µM (active)
COC(=O)[C@@H]1CC2=CC(=O)CC[C@]2(C)[C@@]23O[C@@H]2C[C@@]2(C)[C@H](CC[C@@]24CCC(=O)O4)[C@@H]13,inactive,inactive,inactive,inactive,inactive,inactive,inactive,inactive,–,inactive
CC(=O)N[C@H]1[C@@H]([C@H](O)[C@H](O)CO)OC(C(=O)O)=C[C@@H]1N=C(N)N,inactive,inactive,inactive,inactive,inactive,inactive,inactive,inactive,–,inactive
CC(N[C@H]1CCCC[C@H]1NC(=O)c1ccc(Cl)cc1)c1cccc2ccccc12 (stereo not given in full),0.743 µM (active),0.0209 µM (active),1.53 µM (active),inactive,0.0662 µM (active),4.82 µM (active),0.418 µM (active),1.37 µM (active),–,2.96 µM (active)
Cn1cnc2c(F)c(Nc3ccc(Br)cc3F)c(C(=O)NOCCO)cc21,inactive,inactive,inactive,–,inactive,–,inactive,–,–,–
Cc1ccc2nc(NCCN)c3ncc(C)n3c2c1,1.87 µM (active),1.66 µM (active),24.3 µM (active),–,14.8 µM (active),6.81 µM (active),5.9 µM (active),34.3 µM (active),–,–
CC(C)[C@H](CO)Nc1nc(Nc2cccc(Cl)c2)c2ncn(C(C)C)c2n1,14.8 µM (active),1.32 µM (active),21.7 µM (active),–,9.35 µM (active),21.5 µM (active),2.96 µM (active),21.7 µM (active),–,11.8 µM (active)
CCOC(=O)N1CCN([N+]([O-])=NOc2ccc([N+](=O)[O-])cc2[N+](=O)[O-])CC1,9.35 µM (active),8.33 µM (active),15.3 µM (active),–,18.7 µM (active),27.1 µM (active),–,–,–,11.8 µM (active)
CC1(C)O[C@@H]2C[C@H]3[C@@H]4CCC5=CC(=O)C=C[C@]5(C)[C@@H]4[C@@H](O)C[C@]3(C)[C@]2(C(=O)CO)O1,inactive,29.6 µM (active),inactive,inactive,–,inactive,–,inactive,–,inactive
COc1ccc(C(C)=O)c(O)c1,2.96 µM (active),0.0372 µM (active),–,inactive,1.66 µM (active),inactive,5.26 µM (active),6.85 µM (active),inactive,inactive
NC(=NCCCCCCN=C(N)N=C(N)Nc1ccc(Cl)cc1)N=C(N)Nc1ccc(Cl)cc1,2.96 µM (active),2.09 µM (active),–,inactive,18.7 µM (active),21.5 µM (active),–,–,26.4 µM (active),–
COc1cc(C[C@@H](CO)[C@H](CO)Cc2ccc(O)c(OC)c2)ccc1O,0.187 µM (active),0.209 µM (active),3.85 µM (active),–,5.9 µM (active),1.71 µM (active),0.59 µM (active),10.9 µM (active),–,2.35 µM (active)
NC1=N[C@H]2[C@H](CS[C@H]2CCCCC(=O)O)N1,inactive,inactive,inactive,inactive,inactive,inactive,inactive,inactive,–,inactive

SMILES,Potency [1],Potency [2],Potency [3],Potency [4],Potency [5],Potency [6],Potency [7],Potency [8],Potency [9],Potency [10]
CCc1cnn2c(NCc3ccc[n+]([O-])c3)cc(N3CCCC[C@@H]3CCO)nc12,0.0148 µM (active),0.0296 µM (active),0.0385 µM (active),–,0.0235 µM (active),0.0383 µM (active),–,0.0432 µM (active),–,–
C[C@@H](Oc1ccc2[nH]nc(C=Cc3cnn(CCO)c3)c2c1)c1c(Cl)cncc1Cl,18.7 µM (active),7.43 µM (active),24.3 µM (active),inactive,–,0.681 µM (active),–,17.2 µM (active),–,4.18 µM (active)
CN[C@@H]1C[C@H]2O[C@@](C)([C@H]1OC)n1c3ccccc3c3c4c(c5c6ccccc6n2c5c31)C(=O)N[C@H]4O,0.296 µM (active),0.0372 µM (active),6.85 µM (active),2.96 µM (active),0.235 µM (active),0.607 µM (active),0.526 µM (active),27.3 µM (active),–,–
CN(N=O)C(=O)N[C@H]1C(O)OC(CO)[C@@H](O)[C@H]1O (stereo not given in full),inactive,inactive,inactive,inactive,inactive,inactive,–,–,–,inactive
O=c1[nH]c(=O)n([C@H]2C[C@@H](O)[C@@H](CO)O2)cc1F,1.87 µM (active),16.6 µM (active),0.685 µM (active),18.7 µM (active),5.9 µM (active),inactive,14.8 µM (active),6.11 µM (active),–,1.32 µM (active)
O=C(Nc1cccc(Nc2ncc(Br)c(NCCc3cnc[nH]3)n2)c1)N1CCCC1,11.8 µM (active),0.332 µM (active),21.7 µM (active),inactive,1.05 µM (active),13.6 µM (active),–,19.3 µM (active),–,0.118 µM (active)
N#Cc1c(C2CCNCC2)cc(-c2c(O)cccc2OCC2CC2)nc1N,18.7 µM (active),1.05 µM (active),–,inactive,–,21.5 µM (active),–,–,18.7 µM (active),–
C=CC(=O)Nc1cc(NC(=O)c2ccc(C)c(NC(=O)c3ccno3)c2)cc(C(F)(F)F)c1,14.8 µM (active),10.5 µM (active),27.3 µM (active),–,18.7 µM (active),24.1 µM (active),–,–,–,16.6 µM (active)
CC(C)NC[C@@H](C(=O)N1CCN(c2ncnc3c2[C@H](C)C[C@H]3O)CC1)c1ccc(Cl)cc1,11.8 µM (active),0.132 µM (active),4.32 µM (active),–,6.62 µM (active),12.1 µM (active),3.32 µM (active),24.3 µM (active),–,–
CC(=O)N1CCN(c2ccc(OCc3nn(C)c(C)c3-c3cccc4c(CCCOc5cccc6ccccc56)c(C(=O)O)n(Cc5cccnc5)c34)cc2)CC1,0.0743 µM (active),0.0235 µM (active),0.485 µM (active),3.72 µM (active),3.72 µM (active),3.83 µM (active),0.209 µM (active),2.43 µM (active),–,0.148 µM (active)
Oc1cc(-c2nc(-c3ccccc3)[nH]c2-c2ccncc2)ccc1Cl,1.48 µM (active),0.662 µM (active),3.85 µM (active),–,11.8 µM (active),19.2 µM (active),18.7 µM (active),6.11 µM (active),–,16.6 µM (active)
OC[C@@H](O)[C@@H](O)[C@H](O)[C@@H](O)CO,inactive,inactive,inactive,inactive,inactive,inactive,inactive,inactive,–,inactive
N[C@H]1CN(c2c(F)cc3c(=O)c(C(=O)O)cn(C4C[C@@H]4F)c3c2Cl)CC12CC2 (stereo not given in full),inactive,inactive,inactive,inactive,inactive,inactive,inactive,inactive,–,21.1 µM (active)
CN1C(C(=O)Nc2ccccn2)=C(O)c2sc(Cl)cc2S1(=O)=O,2.96 µM (active),4.69 µM (active),–,inactive,–,9.61 µM (active),18.7 µM (active),inactive,16.6 µM (active),–
Cn1cnc(=N)c2[nH]cnc21,0.187 µM (active),0.0833 µM (active),1.37 µM (active),2.35 µM (active),0.743 µM (active),1.92 µM (active),0.166 µM (active),1.53 µM (active),–,–
C[C@@H]1C(=O)O[C@H]2CC34[C@H]5C[C@@H](C(C)(C)C)C36[C@H](OC(=O)[C@@H]6O)O[C@@]4(C(=O)O5)[C@]21O (stereo not given in full),inactive,inactive,–,inactive,–,–,–,–,inactive,–
c1cc(N[C@@H]2CCNC2)nc(-c2cnc3ccc(-c4cn[nH]c4)cn23)c1,2.96 µM (active),4.69 µM (active),19.3 µM (active),inactive,18.7 µM (active),24.1 µM (active),–,17.2 µM (active),–,11.8 µM (active)
COc1ccc(Nc2nccc(NCCO)n2)cc1,inactive,–,inactive,inactive,inactive,inactive,–,inactive,inactive,inactive
